41 molecules from ChEMBL document CHEMBL4303122, “Identification of potential treatments for COVID-19 through artificial intelligence-enabled phenomic analysis of human cells infected with SARS-CoV-2” (2020) can be followed below.

In all, about 1,600 compounds were measured (“Hit score”: median about 0.13, highest 2% from about 0.46 on). This excerpt belongs to a sample that is enriched for the highest values.

The assay has as its system SARS-CoV-2. In words: Antiviral activity against SARS-CoV-2 (USA-WA1/2020 strain) measured by imaging in HRCE cells at MOI 0.4 after 96 hrs (reported as hit score from 0-1 for on-disease vs off-disease activity: scores >0.6 considered hits). The format is functional, Homo sapiens.
`CC(C)OC(=O)[C@H](C)N[P@](=O)(OC[C@H]1O[C@@H](n2ccc(=O)[nH]c2=O)[C@](C)(F)[C@@H]1O)Oc1ccccc1` [SOFOSBUVIR] had a Hit score of 0.2045.
The same measure for `C=CC[C@@H]1/C=C(\C)C[C@H](C)C[C@H](OC)[C@H]2O[C@@](O)(C(=O)C(=O)N3CCCC[C@H]3C(=O)O[C@H](/C(C)=C/[C@@H]3CC[C@@H](O)[C@H](OC)C3)[C@H](C)[C@@H](O)CC1=O)[C@H](C)C[C@@H]2OC` [TACROLIMUS ANHYDROUS]: 0.3285.
As for `CC1(C)S[C@@H]2[C@H](NC(=O)[C@H](N)c3ccc(O)cc3)C(=O)N2[C@H]1C(=O)[O-].[Na+]` [AMOXICILLIN SODIUM], the figure is 0.05468.
In turn, `N[C@@H]1[C@H]2CN(c3nc4c(cc3F)c(=O)c(C(=O)O)cn4-c3ccc(F)cc3F)C[C@@H]12` [TROVAFLOXACIN] registered a Hit score of 0.134.
Consider `O=[N+]([O-])c1cncn1CCN1CCOCC1` [NIMORAZOLE], for which the Hit score was found to be 0.1444.
The same measure for `CC[C@]1(O)C[C@H]2CN(CCc3c([nH]c4ccccc34)[C@@](C(=O)OC)(c3cc4c(cc3OC)N(C=O)[C@H]3[C@@](O)(C(=O)OC)[C@H](OC(C)=O)[C@]5(CC)C=CCN6CC[C@]43[C@@H]65)C2)C1` [VINCRISTINE]: 0.4904; for `COc1ccc(-c2cc(=O)c3c(O)c(OC)c(O)cc3o2)cc1OC` [EUPATILIN]: 0.2352.
For `CCCCCCCC/C=C/CCCCCCCC(=O)OC[C@H]1O[C@@H](n2ccc(N)nc2=O)C(F)(F)[C@@H]1O` [GEMCITABINE ELAIDATE], the Hit score is 0.08488.
As for `CC1(C)C(/C=C/C=C/C=C/C=C2\N(CCCCS(=O)(=O)[O-])c3ccc4ccccc4c3C2(C)C)=[N+](CCCCS(=O)(=O)[O-])c2ccc3ccccc3c21.[Na+]` [INDOCYANINE GREEN], the figure is 0.2338; as for `C[C@]1(Cn2ccnn2)[C@H](C(=O)O)N2C(=O)C[C@H]2S1(=O)=O` [TAZOBACTAM], 0.04532.
The same measure for `COc1cc2c(Oc3ccc4[nH]c(C)cc4c3F)ccnc2cc1OCC1(N)CC1` [CATEQUENTINIB]: 0.165; for `CC(C)(C)NC[C@H](O)COc1ccccc1C1CCCC1` [PENBUTOLOL]: 0.4905; for `CCC(c1ccccc1)c1c(O)c2ccccc2oc1=O` (stereo unspecified) [PHENPROCOUMON]: 0.1829.
The same measure for `O=C1NC(c2ccccc2)(c2ccccc2)C(=O)N1COP(=O)(O)O` [FOSPHENYTOIN]: -0.01075; for `Cc1nc(NC(=O)N2CCC[C@H]2C(N)=O)sc1-c1ccnc(C(C)(C)C(F)(F)F)c1` [ALPELISIB]: 0.6194.
On to `CCCCc1oc2ccc(NS(C)(=O)=O)cc2c1C(=O)c1ccc(OCCCN(CCCC)CCCC)cc1` [DRONEDARONE], for which the Hit score is listed as 0.03796.
The same measure for `CC[C@]12CCCN3CCc4c(n(c5ccccc45)C(=O)C1)[C@@H]32` [VINBURNINE]: 0.1621.
As for `CCCCc1nc(Cl)c(C(=O)O)n1Cc1ccc(-c2ccccc2-c2nn[nH]n2)cc1` [CARBOXYLIC ACID METABOLITE], the figure is 0.01747; as for `NCCCC[C@H](N)C(=O)O.N[C@@H](CSCC(=O)O)C(=O)O.O`, 0.1749; as for `C[C@]12CC[C@H](O)CC1=CC[C@@H]1[C@@H]2CC[C@]2(C)C(c3cccnc3)=CC[C@@H]12` [ABIRATERONE], 0.3975.
The same measure for `C#C[C@]1(OC(C)=O)CC[C@H]2[C@@H]3CCC4=CC(=O)CC[C@@H]4[C@H]3CC[C@@]21C` [NORETHINDRONE ACETATE]: 0.06494.
Turning to `NS(=O)(=O)c1cc(-c2nnn[nH]2)c(NCc2cccs2)cc1Cl` [AZOSEMIDE], the Hit score is 0.09549.
Molecule `COC(=O)OCOc1c2n(ccc1=O)N([C@@H]1c3ccccc3SCc3c1ccc(F)c3F)[C@@H]1COCCN1C2=O` [BALOXAVIR MARBOXIL] displayed a Hit score of 5.7e-05.
The same measure for `COC(=O)C[C@](O)(CCC(C)(C)O)C(=O)O[C@@H]1C(OC)=C[C@]23CCCN2CCc2cc4c(cc2[C@H]13)OCO4` [HARRINGTONINE]: 0.07403; for `C=C1/C(=C\C=C2/CCC[C@]3(C)[C@@H]([C@H](C)/C=C/[C@@H](O)C4CC4)CC[C@@H]23)C[C@@H](O)C[C@@H]1O` [CALCIPOTRIENE]: 0.6212; for `CC1(C)S[C@@H]2[C@H](NC(=O)COc3ccccc3)C(=O)N2[C@H]1C(=O)O` [PENICILLIN V]: 0.002553.
As for `CO[C@H]1/C=C/O[C@@]2(C)Oc3c(C)c(O)c4c(O)c(cc(O)c4c3C2=O)NC(=O)/C(C)=C\C=C\[C@H](C)[C@H](O)[C@@H](C)[C@@H](O)[C@@H](C)[C@H](OC(C)=O)[C@@H]1C` [RIFAMYCIN], the figure is 0.1815; as for `O=C(O)[C@@H]1CCCN1` [PROLINE], 0.14.
Molecule `CCOc1nc2cccc(C(=O)O)c2n1Cc1ccc(-c2ccccc2-c2noc(=O)[nH]2)cc1` [AZILSARTAN] came in with a Hit score of 0.1513.
As for `C#C[C@]1(O)CC[C@H]2[C@@H]3CCC4=Cc5oncc5C[C@]4(C)[C@H]3CC[C@@]21C` [DANAZOL], the figure is 0.2899; as for `Cc1cccc(C)c1NC(=O)CN1CCN(CCCC(c2ccc(F)cc2)c2ccc(F)cc2)CC1` [LIDOFLAZINE], 0.2006; as for `Cc1c(Cl)c(C)[n+]([O-])c(Cl)c1-c1noc(-c2cc(O)c(O)c([N+](=O)[O-])c2)n1` [OPICAPONE], -0.07412.
As for `Oc1c(Cl)cc(Cl)c(Cl)c1Cc1c(O)c(Cl)cc(Cl)c1Cl` [HEXACHLOROPHENE], the figure is 0.5286.
As for `Cc1oc(=O)oc1COC(=O)C1=C([C@H]2CCCO2)S[C@@H]2[C@@H]([C@@H](C)O)C(=O)N12` [FAROPENEM MEDOXOMIL], the figure is 0.000691; as for `CC/C=C\C/C=C\C/C=C\C/C=C\C/C=C\CCCC(=O)O` [ICOSAPENT], 0.1484; as for `CO[C@H]1C[C@@H]2CC[C@@H](C)[C@@](O)(O2)C(=O)C(=O)N2CCCC[C@H]2C(=O)O[C@H]([C@H](C)C[C@@H]2CC[C@H](n3cnnn3)[C@H](OC)C2)CC(=O)[C@H](C)/C=C(\C)[C@@H](O)[C@@H](OC)C(=O)[C@H](C)C[C@H](C)/C=C/C=C/C=C/1C` [ZOTAROLIMUS], 0.6315.
For the molecule `CC(=O)[C@@]1(O)CC[C@H]2[C@@H]3C[C@H](C)C4=CC(=O)CC[C@]4(C)[C@H]3CC[C@@]21C`, the Hit score is recorded as 0.2069.
As for `CO[C@H]1C[C@@H]2CC[C@@H](C)[C@@](O)(O2)C(=O)C(=O)N2CCCC[C@H]2C(=O)O[C@H]([C@H](C)C[C@@H]2CC[C@@H](O)[C@H](OC)C2)CC(=O)[C@H](C)/C=C(\C)[C@@H](O)[C@@H](OC)C(=O)[C@H](C)C[C@H](C)/C=C/C=C/C=C/1C` [SIROLIMUS], the figure is 0.6828; as for `COc1ccc2c(c1)c(CC(=O)OCC(C(=O)O)c1ccccc1)c(C)n2C(=O)c1ccc(Cl)cc1` (stereo unspecified), 0.05914.
As for `O=C(O)c1cc2ccccc2c(Cc2c(O)c(C(=O)O)cc3ccccc23)c1O` [PAMOIC ACID], the figure is 0.0734.
As for `COc1cccc(N2CCN(C3=Nc4c(F)cccc4[C@H](CC(=O)O)N3c3cc(C(F)(F)F)ccc3OC)CC2)c1` [LETERMOVIR], the figure is 0.3651.
